ADAM10 inh = inhibitors of human ADAM10. 370,000 tested, 0.62% active. O14672. inhibition, % at 7 µM. recombinant ADAM10, EDANS/DABCYL FRET peptide cleavage, 3 h;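 active = inhibition above a per-campaign cutoff equal to the mean of compounds falling between control-based bounds plus 3 SD, cut at about 20% in these data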;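 also: 0% = DMSO wells while the 100% control is not disclosed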
Target sequence (O14672 214-748 limits assumed): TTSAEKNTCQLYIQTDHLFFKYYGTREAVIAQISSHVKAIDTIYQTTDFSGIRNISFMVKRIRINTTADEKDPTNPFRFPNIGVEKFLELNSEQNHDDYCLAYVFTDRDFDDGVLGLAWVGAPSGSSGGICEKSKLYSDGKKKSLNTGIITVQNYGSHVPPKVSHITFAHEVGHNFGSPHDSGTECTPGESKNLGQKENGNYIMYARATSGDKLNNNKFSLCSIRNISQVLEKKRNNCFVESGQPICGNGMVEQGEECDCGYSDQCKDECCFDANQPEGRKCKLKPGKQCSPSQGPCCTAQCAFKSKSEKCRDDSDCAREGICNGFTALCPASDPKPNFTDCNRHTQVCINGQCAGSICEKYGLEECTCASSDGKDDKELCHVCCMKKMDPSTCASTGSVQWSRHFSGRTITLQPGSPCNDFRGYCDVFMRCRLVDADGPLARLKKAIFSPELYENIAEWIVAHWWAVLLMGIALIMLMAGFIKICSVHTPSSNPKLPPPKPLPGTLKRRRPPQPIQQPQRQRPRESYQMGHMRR
NR3A LBD binder = modulators (binders) of human NR3A ligand-binding domain; Tm shift relative to glycine control, % at 25 µM; 340,000 tested, 2.5% active; AID 1259313; NR3A LBD differential scanning fluorimetry, Tm shift; 0% = protein alone, 100% = glycine-bound protein;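 active = melting temperature shift of at least 10% of the positive control shift, at one fixed dose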
ADAM17 inh = inhibits human ADAM17; recombinant ADAM17, EDANS/DABCYL FRET peptide cleavage; inhibition, % at 6.95 µM; 370,000 tested, 0.83% active; AID 720648;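 active = inhibition above the mean of compounds lying between control limits plus 3 SD, set per campaign, cut at about 8.5% in these data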;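 also: 0% = DMSO-only wells as the low control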
AHR activator = activates the human aryl hydrocarbon receptor; AHR-responsive luciferase reporter cells, luminescence; 320,000 tested, 2.5% active; activation, % at 5 µM; AID 2796; in the data active = activation above about 47%;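 also: 0% = vehicle wells and 100% = reference agonist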
rCAG RNA binder = molecules binding r(CAG) RNA repeats; r(CAG) RNA repeat, TO-PRO-1 dye displacement fluorescence; inhibition, % at 3 µM; 370,000 tested, 1.3% active;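 active = inhibition above the plate cutoff, the mean of all test compounds on that plate plus 3 SD, cut at about 35% in these data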;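 also: 0% = DMSO alone and 100% = 100 µM mitoxantrone as full dye displacement; higher means more dye released from RNA so lower well fluorescence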
proKLK7 act = activates the human kallikrein-7 zymogen; purified proKLK7, EDANS-DABCYL substrate fluorescence; 100% is mature enzyme control, 0% vehicle; activation, % at 7 µM; P49862; 370,000 tested, 0.9% active;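 active = activation above the mean of all tested compounds plus 3 SD, computed per campaign excluding outliers beyond control limits, cut at about 13% in these data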
The depositor's hits bear a star; i = inactive; · = no result given. Only some compounds are listed: those with a hit (about 7% of all), similar ones and a draw of the others.

SMILES | ADAM10 inh | NR3A LBD binder | ADAM17 inh | AHR activator | rCAG RNA binder | proKLK7 act
O=[N+]([O-])c1cccc(-c2nc(-c3cccs3)c(-c3cccs3)[nH]2)c1 | -6 | 6 | -2 | 63* | 11 | 0
CCOC(=O)c1c(C)n(C)c2ccc(OCC(N)=O)cc12 | -3 | 0 | 1 | 70* | 3 | 0
CCOc1ccc(-n2c(COc3ccc(Cl)cc3)nnc2SCC(=O)Nc2ccc(OCc3ccccc3)cc2)cc1 | 6 | · | 2 | · | 8 | 0
COc1ccc(-c2nnc3sc(-c4cccs4)nn23)cc1OC | 5 | -1 | -2 | -9 | 8 | -1
CC(=O)c1c(C)[nH]c(C(=O)OCC(=O)Nc2ccc3[nH]c(=O)[nH]c3c2)c1C | -13 | 21* | -3 | 3 | 3 | 0
Cc1ccc(S(=O)(=O)OCC(=O)Nc2ccc(C(=O)O)c(O)c2)cc1 | -12 | -10 | -2 | · | 40* | 0
CCOc1ccc(C(=O)NCC(=O)N2CCc3ccccc3C2)cc1OCC | -4 | -1 | -2 | -2 | -5 | 0
c1ccc(-c2nc(NCc3cccnc3)c3ccccc3n2)cc1 | · | -10 | · | 3 | · | ·
CC(C)n1cc(/C=C2/NC(=O)NC2=O)c2ccccc21 | -8 | -3 | -3 | 74* | -1 | 0
N#CC1=C(N)N2C(=C(C#N)C1c1ccc(Br)cc1)Nc1ccccc12 (stereo not drawn) | -9 | 23* | -2 | 44 | 11 | 1
COc1cc(NC(=O)C2C3C=CC(C3)C2C(=O)O)ccc1NC(=O)c1ccccc1 (stereo not drawn) | -11 | 4 | -4 | 56* | 0 | 0
COc1cccc2c1[C@H](/C=C/c1ccccc1)[C@@H]([C@H](O)COC(C)=O)OC2 | 4 | · | 4 | · | 4 | 0
COC(=O)[C@]1(CNC(=O)C(C)(C)C)CC(=O)N(C)[C@@H]1c1ccccc1 | -3 | · | -4 | · | 1 | 0
O=C(CSc1nnc(Nc2ccccc2)s1)Nc1ccc(S(=O)(=O)N2CCOCC2)cc1 | 4 | 18* | -2 | 7 | 15 | 1
CCCSc1nsc(NC(=O)Nc2ccc(F)cc2F)n1 | -4 | 14* | -1 | 9 | 14 | 0
O=C(N/N=C/c1ccc(-c2cccc(C(F)(F)F)c2)o1)c1ccccc1O | -6 | 20* | 1 | 18 | 2 | 0
O=[N+]([O-])c1cccc(/C=C/c2nc(C=Nc3ccccc3)c(O)o2)c1 | -3 | 11* | -3 | 0 | -1 | 0
CCOc1ccc(C(=O)Nc2ccc(N3CCN(C(=O)c4ccco4)CC3)cc2)cc1Br | -8 | -6 | -1 | · | 3 | 0
OC[C@@H]1[C@@H](c2ccc(Cl)cc2)C(c2cccc(Cl)c2)=NN1c1ccccc1 | i | 31* | i | · | 9 | -258
CN1c2ccsc2/C(=N/Nc2ccc(F)cc2)CS1(=O)=O | 5 | -6 | 3 | 65* | 7 | 0
CCOc1ncccc1C(=O)Nc1ccc(Cl)c(S(=O)(=O)N2CCCC2)c1 | -13 | 0 | -5 | -2 | 4 | 0
O=[N+]([O-])c1cc(S(=O)(=O)C(F)(F)F)ccc1N1CCN(c2ccccc2)CC1 | 10 | -3 | 6 | 0 | 0 | 0
O=C(Nc1nc2ncccn2c1-c1ccccc1)c1ccccc1 | -162 | · | -52 | · | 0 | 7
CCCn1c2ccc(/C(C)=N\O)cc2c2cc(/C(C)=N/O)ccc21 | -82 | -30 | -32 | 48* | 18 | -2
Oc1cccc2c(NC(=S)Nc3ccc(OC(F)F)cc3)cccc12 | -92 | 11* | -22 | 30 | 10 | -1
Cc1ccc(C)c(NS(=O)(=O)c2cc(C(=O)NCCSC3CCCCC3)ccc2C)c1 | 34* | -8 | 16* | 0 | 5 | 0
COC(=O)Cc1ccc(NC(=S)NCc2ccccc2Cl)cc1 | -4 | -11 | -2 | -6 | -1 | 0
Cc1sc(N/N=C/c2cccnc2)nc1-c1ccccc1 | 1 | -14 | 0 | 1 | 8 | -3
CN(C)NC(=S)NC1CCS(=O)(=O)C1 (stereo not drawn) | 0 | 0 | -3 | 3 | 1 | 0
